Measurements taken from PubChem BioAssay (NCATS).
Results filed as inconclusive are left out. Activity calls are given as the source filed them. Unless noted, the call rests on the fitted dose curve; in most records, active means well fitted curve in the direction sought with a large enough effect; inconclusive means small, poorly fitted or top-dose-only effect, or another doubt; inactive means no such curve, though single readings can be large; an effect the other way counts as inactive or inconclusive.

Assays:
[1] = biological target: Voltage-gated inwardly rectifying potassium channel KCNH2 (Homo sapiens) (UniProt Q12809); test: qHTS Assay for Small Molecule Inhibitors of the Human hERG Channel Activity (AID 588834);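 further: top concentration of the series differs between compounds; on the % scale 0 is the no-effect control and ±100 the full control effect; lower thallium flux fluorescence means stronger hERG block; nearly all actives have a fitted effect of over 50% in size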
Voltage-gated inwardly rectifying potassium channel KCNH2 (Homo sapiens), sequence (Q12809 whole entry, looked up): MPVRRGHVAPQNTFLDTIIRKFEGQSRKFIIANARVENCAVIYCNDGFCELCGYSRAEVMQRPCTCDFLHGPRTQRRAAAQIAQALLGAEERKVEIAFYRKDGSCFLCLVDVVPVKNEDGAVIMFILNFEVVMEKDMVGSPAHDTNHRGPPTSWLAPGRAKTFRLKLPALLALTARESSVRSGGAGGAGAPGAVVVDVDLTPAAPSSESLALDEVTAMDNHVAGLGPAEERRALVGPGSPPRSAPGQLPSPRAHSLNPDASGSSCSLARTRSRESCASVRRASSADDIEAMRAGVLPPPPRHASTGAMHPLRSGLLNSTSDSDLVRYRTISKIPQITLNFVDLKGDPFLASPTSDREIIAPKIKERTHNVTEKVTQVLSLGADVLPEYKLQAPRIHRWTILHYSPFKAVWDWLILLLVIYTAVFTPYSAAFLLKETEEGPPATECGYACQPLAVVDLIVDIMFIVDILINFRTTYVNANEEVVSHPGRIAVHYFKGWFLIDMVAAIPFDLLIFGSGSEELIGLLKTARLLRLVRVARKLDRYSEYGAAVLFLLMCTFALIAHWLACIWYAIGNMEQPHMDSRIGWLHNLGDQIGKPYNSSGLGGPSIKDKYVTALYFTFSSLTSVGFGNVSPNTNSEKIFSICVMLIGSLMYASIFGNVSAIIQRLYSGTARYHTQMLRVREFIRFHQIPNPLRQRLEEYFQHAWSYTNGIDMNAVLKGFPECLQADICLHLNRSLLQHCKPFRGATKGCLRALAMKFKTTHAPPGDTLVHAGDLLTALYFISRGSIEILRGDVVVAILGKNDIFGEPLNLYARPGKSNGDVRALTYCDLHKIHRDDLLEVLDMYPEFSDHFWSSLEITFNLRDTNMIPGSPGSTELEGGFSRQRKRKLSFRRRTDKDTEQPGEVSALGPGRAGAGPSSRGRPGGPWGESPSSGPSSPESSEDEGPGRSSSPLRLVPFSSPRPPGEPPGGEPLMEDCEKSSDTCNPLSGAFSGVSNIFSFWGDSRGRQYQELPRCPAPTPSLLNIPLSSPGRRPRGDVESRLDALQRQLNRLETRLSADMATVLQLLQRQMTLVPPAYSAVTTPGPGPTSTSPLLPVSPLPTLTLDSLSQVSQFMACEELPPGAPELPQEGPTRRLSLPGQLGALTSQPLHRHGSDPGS
In short: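 hERG block measured as reduced thallium-dye (FluxOR) fluorescence after stimulation buffer addition, read over 2 min. Cells were hERG-BacMam-transduced U2OS exposed to compound ~10 min […]; concentration-response fitted with Hill equation for AC50.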

[2] = qHTS of Trypanosoma Brucei Inhibitors: LOPAC Validation (AID 624147); further: 0% is about no effect
In short: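 T. brucei PYK with substrate was exposed to pin-transferred compounds across a concentration series, then started with 130 uM ADP (final). After 45 min at room temperature, Kinase-Glo Plus luminescence was read, normalized and curve-fitted.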

[3] = biological target: Glucagon-like peptide 1 receptor (Homo sapiens) (UniProt P43220); test: qHTS of GLP-1 Receptor Agonists: LOPAC Validation (AID 624148);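 further: 0% is about no effect; higher luminescence signal means agonism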
Glucagon-like peptide 1 receptor (Homo sapiens), sequence (P43220 whole entry, looked up): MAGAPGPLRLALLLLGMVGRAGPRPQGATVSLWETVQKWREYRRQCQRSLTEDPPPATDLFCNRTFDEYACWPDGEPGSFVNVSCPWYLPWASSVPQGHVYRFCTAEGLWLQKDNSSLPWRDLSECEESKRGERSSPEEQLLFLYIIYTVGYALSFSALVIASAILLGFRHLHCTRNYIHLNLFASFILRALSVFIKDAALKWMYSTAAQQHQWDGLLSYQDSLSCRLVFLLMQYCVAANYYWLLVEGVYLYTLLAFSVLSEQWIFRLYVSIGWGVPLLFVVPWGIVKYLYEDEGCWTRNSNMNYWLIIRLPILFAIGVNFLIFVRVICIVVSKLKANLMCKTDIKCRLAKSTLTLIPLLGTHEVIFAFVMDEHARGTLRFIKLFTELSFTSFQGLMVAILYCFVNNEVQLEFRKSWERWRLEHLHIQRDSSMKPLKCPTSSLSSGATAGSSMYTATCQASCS
In short: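 HEK293 cells stably co-expressing a cAMP-responsive luciferase reporter and a hypersensitive GLP-1R were plated 12 h at 37 °C and exposed to compounds for 4-6 hr at 37 °C, 5% CO2. Luminescence was read 12 min after adding detection reagent.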

[4] = qHTS of Nrf2 Activators: LOPAC Validation (AID 624149); further: 0% is about no effect
In short: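 Following overnight seeding in 5% FBS OPTI-MEM, AREc32_Fluc cells receive compounds for a 24 hr incubation at 37 deg C with 5% CO2. Steady-Glo is added, and after 30 min at RT luminescence is recorded.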

[5] = HTS Assay for Allosteric Antagonists of the Human D2 Dopamine Receptor: Hit Validation in HTRF (AID 624455);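 further: stable D1 dopamine receptor cell line scored for blocking the D1 response; on the % scale 0 is the no-effect control and ±100 the full control effect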
In short: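 Validation of hits used D1 receptor stably expressed in cells with HTRF detection of response inhibition; origin screen measured calcium flux following EC80 dopamine in a force-coupled, inducible Hek293 Trex D2 cell line.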

[6] = biological target: Glutaminase kidney isoform, mitochondrial (Homo sapiens) (UniProt O94925); test: qHTS for Inhibitors of Glutaminase (GLS): LOPAC Validation (AID 624146);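 further: glutamate product detected by oxidase and peroxidase coupled Amplex red fluorescence gain; series mostly up to about 46 µM; on the % scale 0 is the no-effect control and ±100 the full control effect; nearly all actives have a fitted effect of over 60% in size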
Glutaminase kidney isoform, mitochondrial (Homo sapiens), sequence (O94925 whole entry, looked up, canonical isoform): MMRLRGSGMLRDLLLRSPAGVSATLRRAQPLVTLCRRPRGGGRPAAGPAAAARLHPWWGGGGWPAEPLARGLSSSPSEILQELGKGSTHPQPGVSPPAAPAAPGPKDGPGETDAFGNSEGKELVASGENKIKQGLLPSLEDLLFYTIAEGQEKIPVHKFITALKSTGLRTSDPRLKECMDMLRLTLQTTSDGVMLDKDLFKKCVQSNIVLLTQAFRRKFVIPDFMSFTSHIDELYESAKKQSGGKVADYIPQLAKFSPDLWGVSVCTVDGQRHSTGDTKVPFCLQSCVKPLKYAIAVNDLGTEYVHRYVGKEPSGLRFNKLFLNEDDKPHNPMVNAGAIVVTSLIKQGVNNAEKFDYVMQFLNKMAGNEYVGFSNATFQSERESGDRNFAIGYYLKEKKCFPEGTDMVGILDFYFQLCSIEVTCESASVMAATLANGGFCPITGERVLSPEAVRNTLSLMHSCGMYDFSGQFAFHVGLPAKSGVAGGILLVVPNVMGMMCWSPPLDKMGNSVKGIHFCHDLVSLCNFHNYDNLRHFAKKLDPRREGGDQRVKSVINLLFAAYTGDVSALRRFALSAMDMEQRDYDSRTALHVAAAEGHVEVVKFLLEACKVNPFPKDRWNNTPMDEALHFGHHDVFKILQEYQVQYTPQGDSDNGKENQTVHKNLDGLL
In short: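 hKGA; 45 mM KH2PO4 pH 8.2 + 0.02% Tween-20; cpd via pin tool; 1 mM Gln soln; GluOx/HRP/Amplex Red; RT 30 min; fluor. t0 & final.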

[7] = biological target: Luciferin 4-monooxygenase (Photinus pyralis) (UniProt P08659); test: Biochemical firefly luciferase enzyme assay for NPC (AID 624030);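 further: purified P. pyralis luciferase at 10 nM with luciferin and ATP substrate; series mostly up to about 59 µM; 0% = DMSO and -100% = full luciferase inhibition by PTC124 control; nearly all actives have a fitted effect of over 70% in size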
Luciferin 4-monooxygenase (Photinus pyralis), sequence (P08659 whole entry, looked up): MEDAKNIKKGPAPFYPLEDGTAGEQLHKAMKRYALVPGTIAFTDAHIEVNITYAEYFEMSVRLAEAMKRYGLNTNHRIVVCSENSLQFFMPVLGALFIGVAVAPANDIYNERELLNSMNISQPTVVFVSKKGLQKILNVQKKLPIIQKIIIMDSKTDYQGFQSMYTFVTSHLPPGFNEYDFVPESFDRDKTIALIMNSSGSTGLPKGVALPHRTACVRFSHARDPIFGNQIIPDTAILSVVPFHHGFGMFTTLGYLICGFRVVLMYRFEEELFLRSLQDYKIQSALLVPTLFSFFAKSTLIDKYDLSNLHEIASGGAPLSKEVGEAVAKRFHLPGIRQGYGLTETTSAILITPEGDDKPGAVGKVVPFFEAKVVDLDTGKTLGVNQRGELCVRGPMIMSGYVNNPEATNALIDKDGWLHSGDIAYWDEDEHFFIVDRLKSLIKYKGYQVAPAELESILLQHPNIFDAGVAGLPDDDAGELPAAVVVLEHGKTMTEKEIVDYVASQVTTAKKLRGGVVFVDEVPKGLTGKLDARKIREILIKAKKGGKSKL
In short: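 Counter-screen for direct inhibition of the luciferase enzyme by approved-drug library compounds, run at 10 nM enzyme in 50 mM Tris acetate (final). Luminescence was read within 5 min of enzyme-buffer addition and normalized to PTC124 versus DMSO (0%).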

[8] = S16 Schwann cell viability assay (CellTiter-Glo assay) (AID 624031);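 further: cellular ATP luminescence as a viability measure; series mostly up to about 58 µM; plate controls were DMSO-treated cells for no effect and cell-free wells for full effect; nearly all actives have a fitted effect of over 70% in size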
In short: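 CellTiter-Glo ATP luminescence counter-screen in untransfected S16 rat Schwann cells, 24h compound exposure at 37 degree Celsius after overnight seeding (500-750 cells/well); response scaled between cell-free wells and DMSO (0% activity), curves classed by r2 and magnitude.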

[9] = S16 Schwann cell PMP22 intronic element firefly luciferase assay (AID 624032);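 further: series mostly up to about 58 µM; plate controls were DMSO for no effect and PTC124 positive control mean for full effect; nearly all actives have a fitted effect of over 30% in size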
In short: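 Rat S16 Schwann cells stably carrying a PMP22 intronic element-driven Fluc reporter were seeded overnight, then exposed to compounds for 24 h at 37 °C. Luminescence was normalized to PTC124 (positive control) and DMSO (0% activity).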

[10] = S16 Schwann cell PMP22 intronic element beta-lactamase assay (AID 624044; calls by dose curve;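 further: 0% = DMSO and -100% = potassium clavulanate positive control; nearly all actives have a fitted effect of over 15% in size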)
In short: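 Beta-lactamase reporter under a PMP22 intronic regulatory element in stable S16 rat Schwann cells; 24 h compound exposure. 460 nm blue signal normalized between DMSO (0%) and potassium clavulanate, with 535 nm FRET tracking viability; curves classed by r2 and response.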

[11] = qHTS assay for small molecule activators of the p53 signaling pathway (AID 651743; active means well fitted activation curve with a large enough effect in the signal ratio, not every such curve was filed as active; the % refers to the signal ratio; further: series mostly up to about 92 µM; % of control where 0% means no effect); conditions: HCT-116 p53RE-bla, beta-lactamase FRET ratio, 16 h; active compounds read high
In short: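 Here HCT-116 cells with an integrated p53-responsive beta-lactamase gene were incubated with compounds (16 hours, 37 C) after a 5-hour plating period; beta-lactamase activity was detected as fluorescence intensity via B/G FRET substrate.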

[12] = qHTS assay for small molecule activators of the nuclear factor-kappa B (NF-kB) signaling pathway (AID 651749; active means well fitted activation curve with a large enough effect in the signal ratio; the % refers to the signal ratio; further: series mostly up to about 77 µM; % of control where 0% means no effect); conditions: NF-kB-bla ME-180 cells, beta-lactamase FRET ratio, 16 h; active compounds read high
In short: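 Beta-lactamase reporter expression, controlled by NF-kB response elements in ME-180 cells, was quantified fluorometrically via FRET disruption; cells at 2,000/well had been incubated with 23 nL test compound for 16 hr.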

[13] = qHTS assay for environmental chemicals that activate the Aryl hydrocarbon Receptor (AhR) signaling pathway (AID 651777); conditions: 1A2-DRE human hepatoma cells, luciferase, 24 h; active compounds read high; further: % of control where 0% means no effect; nearly all actives have a fitted effect of over 15% in size
In short: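 Luminescence (One-Glo, 30 min, room temperature) reports AhR-driven luciferase in stably transfected human hepatoma cells bearing DRE and CYP1A2 promoter. Cells (1,200/well) were treated with compound for 24 hr at 37 C in qHTS format.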

[14] = biological target: Peroxisome proliferator-activated receptor alpha (Homo sapiens) (UniProt Q07869); test: qHTS assay for small molecule agonists of the peroxisome proliferator-activated receptor alpha (PPARalpha) signaling pathway (AID 651778); conditions: PathHunter PPARalpha complementation, chemiluminescence, 6 h; max response: active compounds read high; further: potency means the concentration at half of the fitted maximal effect
Peroxisome proliferator-activated receptor alpha (Homo sapiens), sequence (Q07869 whole entry, looked up): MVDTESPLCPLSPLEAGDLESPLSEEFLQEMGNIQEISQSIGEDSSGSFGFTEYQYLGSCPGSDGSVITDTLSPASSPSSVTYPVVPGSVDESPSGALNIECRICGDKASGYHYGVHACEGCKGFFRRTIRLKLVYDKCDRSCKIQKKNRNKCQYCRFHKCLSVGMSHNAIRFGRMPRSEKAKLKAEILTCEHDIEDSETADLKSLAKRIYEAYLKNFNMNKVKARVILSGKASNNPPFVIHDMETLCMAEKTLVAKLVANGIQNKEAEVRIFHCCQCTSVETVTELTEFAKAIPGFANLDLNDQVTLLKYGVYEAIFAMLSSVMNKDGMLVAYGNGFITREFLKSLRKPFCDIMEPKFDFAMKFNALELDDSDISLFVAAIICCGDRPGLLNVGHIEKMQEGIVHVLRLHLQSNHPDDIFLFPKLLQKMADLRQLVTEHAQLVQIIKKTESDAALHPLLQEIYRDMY
In short: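 Cells plated at 2,000/well and held overnight at 37 C, 5% CO2, then compound added by pin tool for 6 hr; after PathHunter detection reagent and 60 min at room temperature, chemiluminescence from enzyme complementation was read.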

O=c1[nH]ccc2c(O)cccc12
inactive: Potency [1] | Potency [2] | Potency [3] | Potency [4] | Potency [5]

O=C(O)/C(=C/c1c(C(=O)O)[nH]c2cc(Cl)cc(Cl)c12)c1ccccc1
inactive: Potency [1] | Potency [2] | Potency [3] | Potency [4] | Potency [5]

C=C1C[C@@]23CC[C@H]4[C@@](C)(CCC[C@@]4(C)C(=O)OC4OC(CO)C(O)C(O)C4O)[C@@H]2CC[C@]1(OC1OC(CO)C(O)C(O)C1OC1OC(CO)C(O)C(O)C1O)C3 (some centres undefined)
inactive: Potency [6] | Potency [2] | Potency [3] | Potency [4] | Potency [5]

CC(O)C(O)[C@H]1CNc2nc(N)[nH]c(=O)c2N1 (some centres undefined)
inactive: outcome [7] | outcome [8] | outcome [9] | outcome [10] | Potency [6] | Potency [2] | Potency [3] | Potency [4] | Potency [5]

CCCCCCCCCCCCCCC[C@H](O)[C@H](N)CO
inactive: outcome [7] | outcome [9] | outcome [10] | Potency [6] | Potency [2] | Potency [3] | Potency [4] | Potency [5]

CCCCCCCCCCCCCCSCC(=O)O
inactive: Potency [1] | Potency [2] | Potency [3] | Potency [4] | Potency [5] | activation [11] 1.79% | activation [12] 3.35% | activation [13] 0.376%
active: Potency [14] 10 µM

NC1(C(=O)O)CC1
inactive: Potency [6] | Potency [2] | Potency [3] | Potency [4] | Potency [5]

CSc1nc(N)c2ncn([C@@H]3O[C@H](COP(=O)(O)OP(=O)(O)O)C(O)[C@H]3O)c2n1 (some centres undefined)
inactive: Potency [6] | Potency [2] | Potency [3] | Potency [4]

COc1ccc2c(c1)c(CC(=O)O)c(C)n2Cc1ccc(Cl)cc1
inactive: Potency [1] | Potency [2] | Potency [3] | Potency [4] | Potency [5]

C=CCNc1ncnc2ccc(Br)cc12
inactive: Potency [6] | Potency [2] | Potency [3] | Potency [4] | Potency [5]

CC(=O)N[C@@H](Cc1c[nH]c2ccccc12)C(=O)OCc1cc(C(F)(F)F)cc(C(F)(F)F)c1
inactive: Potency [6] | Potency [2] | Potency [3] | Potency [4] | Potency [5]

CC(C)NC[C@H](O)COc1ccc(CC(N)=O)cc1
inactive: outcome [8] | outcome [9] | Potency [6] | Potency [3] | Potency [4]

Cc1ccc2c(c1)C(N1CCN(C)CC1)=Nc1cccnc1N2
inactive: Potency [1] | Potency [3] | Potency [4] | Potency [5]

O=c1ccc2c(OCCCCc3ccccc3)c3ccoc3cc2o1
inactive: Potency [6] | Potency [2] | Potency [3] | Potency [4] | Potency [5]

Cc1cc(Cn2cnc3c2C[C@@H](C(=O)O)N(C(=O)C(c2ccccc2)c2ccccc2)C3)ccc1N
inactive: Potency [6] | Potency [2] | Potency [3] | Potency [4] | Potency [5]
